PubChem BioAssay (Tox21)
“And” between values parts separate entries of the source, which are not always exact repeats. Equal entries are not always repeated. Records with an inconclusive call do not appear. Entries that show only a call come without a potency. The source holds several records for some structures; these can differ, active in one and inactive in another. The source made the active and inactive calls. Unless noted, calls come from the whole dose curve; as a rule, active = well fitted curve in the direction sought with a large enough effect in the repeat runs; inconclusive = weak or mixed curves; inactive = no such curve, though single readings can be large; an effect the other way counts as inactive or inconclusive.

Tests used:
[1] = qHTS assay to identify small molecule agonists of the estrogen receptor alpha (ER-alpha) signaling pathway in the presence of an antagonist - cell viability counter screen (AID 1259386);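 note: series mostly up to about 92 µM; cells exposed to compounds for 22 h at 37 °C before the viability read; nearly all actives have a fitted effect of over 30% in size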
Procedure, shortened: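 Fluorescent CellTiter-Fluor viability signal from VM7Luc4E2 cells, with the reagent added during the final hour of a 22hr compound exposure at 37C in the presence of 10.0nM ICI-182,780.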

[2] = target: Progesterone receptor (Homo sapiens) (UniProt P06401); experiment: qHTS assay to identify small molecule agonists of the progesterone receptor (PR) signaling pathway (AID 1346784; calls by dose curve; note: nearly all actives have a fitted effect of over 30% in size)
Progesterone receptor (Homo sapiens), sequence (P06401 whole entry, looked up): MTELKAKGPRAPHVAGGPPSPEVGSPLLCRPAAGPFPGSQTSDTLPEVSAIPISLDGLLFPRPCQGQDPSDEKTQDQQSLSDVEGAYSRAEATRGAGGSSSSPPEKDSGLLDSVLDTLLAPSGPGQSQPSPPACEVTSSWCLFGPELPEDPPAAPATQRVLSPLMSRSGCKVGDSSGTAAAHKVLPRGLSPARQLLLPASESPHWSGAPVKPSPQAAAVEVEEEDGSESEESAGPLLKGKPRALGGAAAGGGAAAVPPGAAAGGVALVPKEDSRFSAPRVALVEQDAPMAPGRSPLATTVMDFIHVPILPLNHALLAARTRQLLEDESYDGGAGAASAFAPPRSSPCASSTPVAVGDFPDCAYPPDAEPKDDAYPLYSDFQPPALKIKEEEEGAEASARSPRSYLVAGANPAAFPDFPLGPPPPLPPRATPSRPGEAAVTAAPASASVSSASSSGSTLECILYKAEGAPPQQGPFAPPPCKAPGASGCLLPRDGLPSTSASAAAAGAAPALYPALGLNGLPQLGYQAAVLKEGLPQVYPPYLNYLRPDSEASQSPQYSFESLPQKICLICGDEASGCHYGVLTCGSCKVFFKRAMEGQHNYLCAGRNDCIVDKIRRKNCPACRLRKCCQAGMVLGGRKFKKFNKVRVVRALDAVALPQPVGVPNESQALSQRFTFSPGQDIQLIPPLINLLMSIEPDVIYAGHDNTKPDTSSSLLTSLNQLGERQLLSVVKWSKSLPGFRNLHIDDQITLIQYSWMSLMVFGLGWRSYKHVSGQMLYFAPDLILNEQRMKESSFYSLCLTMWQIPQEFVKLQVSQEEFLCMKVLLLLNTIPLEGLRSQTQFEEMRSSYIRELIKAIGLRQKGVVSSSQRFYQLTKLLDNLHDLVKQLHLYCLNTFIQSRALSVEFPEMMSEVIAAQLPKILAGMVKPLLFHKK
Procedure, shortened: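 Beta-lactamase reporter read-out: after 16 hr compound treatment at 37C and a further 2 hr at room temperature with LiveBLAzer B/G FRET substrate, fluorescence was measured in PR-UAS-bla HEK 293T cells grown in 2% charcoal-stripped serum.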

[3] = target: Progesterone receptor (Homo sapiens) (UniProt P06401); experiment: qHTS assay to identify small molecule antagonists of the progesterone receptor (PR) signaling pathway (AID 1346795; active = well fitted inhibition curve with a large enough effect in the signal ratio in the repeat runs, not every such curve was filed as active; the % refers to the signal ratio)
Procedure, shortened: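 Read-out is fluorescence from the LiveBLAzer B/G FRET substrate, cleaved by a UAS-controlled beta-lactamase in PR-UAS-bla HEK293T cells after 16 hr exposure to compound plus 1 nM promegestone (final), followed by 2 hr at room temperature.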

[4] = qHTS assay to identify small molecule antagonists of the progesterone receptor (PR) signaling pathway - cell viability counter screen (AID 1346798);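 note: HEK293T PR-UAS-bla cells stimulated with the agonist R5020; series mostly up to about 92 µM; nearly all actives have a fitted effect of over 50% in size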
Procedure, shortened: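 HEK293T PR-UAS-bla, 2% charcoal-stripped FBS; 4 hr pre-plate; cpd + R5020, 16 h 37C; LiveBLAzer read first; then CellTiter-Glo 30 min RT, luminescence.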

[5] = qHTS assay to identify small molecule agonists of the progesterone receptor (PR) signaling pathway - cell viability counter screen (AID 1346799; calls by dose curve; note: nearly all actives have a fitted effect of over 45% in size)
Procedure, shortened: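 Luminescence from CellTiter-Glo, added after the beta-lactamase FRET read in the same wells, gave cytotoxicity in PR-UAS-bla HEK293T cells treated with compounds for 16 hr at 37C.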

[6] = qHTS assay to identify small molecule antagonists of the TGF-beta/Smad signaling pathway - cell viability counter screen (AID 1346824); note: nearly all actives have a fitted effect of over 50% in size
Procedure, shortened: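 SBE-bla HEK 293T cells were plated overnight at 37 C, then given compounds in DMSO plus TGF-beta1 (added as 0.25 ng/mL solution) for 5 hr. After the bla read, CellTiter-Glo was added to the same wells and luminescence read after 30 min at room temperature.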

[7] = qHTS assay to identify small molecule agonists of the TGF-beta/Smad signaling pathway (AID 1346859; active = well fitted activation curve with a large enough effect in the signal ratio in the repeat runs, not every such curve was filed as active; the % refers to the signal ratio; note: series mostly up to about 77 µM)
Procedure, shortened: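 SBE-bla HEK 293T, 4,000 cells/well, plated o/n; cpd in DMSO, 5 hr, 37 C/5% CO2; B/G FRET substrate 2 hr RT; ex 405, em 460/530 nm.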

[8] = target: Thyrotropin-releasing hormone receptor (Homo sapiens) (UniProt P34981); experiment: qHTS assay to identify small molecule antagonists of the thyrotropin-releasing hormone receptor (TRHR) signaling pathway (AID 1346877; active = well fitted inhibition curve with a large enough effect in the repeat runs, not every such curve was filed as active; note: series mostly up to about 51 µM)
Thyrotropin-releasing hormone receptor (Homo sapiens), sequence (P34981 whole entry, looked up): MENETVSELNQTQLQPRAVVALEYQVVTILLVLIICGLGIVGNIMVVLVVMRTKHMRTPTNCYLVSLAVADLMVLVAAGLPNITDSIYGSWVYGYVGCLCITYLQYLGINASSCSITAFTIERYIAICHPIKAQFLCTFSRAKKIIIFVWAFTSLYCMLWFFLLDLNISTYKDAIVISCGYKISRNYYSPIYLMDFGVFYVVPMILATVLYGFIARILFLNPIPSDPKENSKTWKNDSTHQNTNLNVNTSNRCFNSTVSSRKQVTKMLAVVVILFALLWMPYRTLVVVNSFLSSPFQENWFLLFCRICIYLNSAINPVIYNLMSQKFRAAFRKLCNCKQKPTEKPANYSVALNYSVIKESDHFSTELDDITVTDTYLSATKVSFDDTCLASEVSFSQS
Procedure, shortened: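 In this cell-based calcium flux format, HEK293 cells expressing TRHR received test compound for 5 min before the agonist TRH (1 nM final). Dye loading lasted 2 h at 37 °C.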

[9] = target: Thyrotropin-releasing hormone receptor (Homo sapiens) (UniProt P34981); experiment: qHTS assay to identify small molecule agonists of the thyrotropin-releasing hormone receptor (TRHR) signaling pathway (AID 1346891; calls by dose curve; note: series mostly up to about 58 µM)
Procedure, shortened: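 Intracellular calcium rise, read as fluorescence every second for 3 min, served as the agonist signal in dye-loaded HEK293 cells expressing TRHR; each compound ran at 15 concentrations in triplicate.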

[10] = Caspase-3/7 induction in CHO-K1 cells by small molecules, qHTS cell viability counter screen (AID 1346979); note: nearly all actives have a fitted effect of over 35% in size
Procedure, shortened: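 Cells (CHO-K1, wild type) are plated at 1,500 per well and incubated 5hr. Test compounds in DMSO are then pinned in, followed by 16hr at 37C and 5% CO2. Viability is read by CellTiter-Fluor fluorescence after 1hr.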

[11] = Caspase-3/7 induction in CHO-K1 cells by small molecules, qHTS assay (AID 1346980); note: nearly all actives have a fitted effect of over 15% in size
Procedure, shortened: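 Wild-type cells were seeded at 1,500 per well and settled 5 hr at 37 C, 5% CO2, then exposed to DMSO-dissolved compounds for 17 hr. Caspase-Glo 3/7 reagent was added, and luminescence was read after 30min at room temperature.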

[12] = Caspase-3/7 induction in HepG2 cells by small molecules, qHTS cell viability counter screen (AID 1346981); note: series mostly up to about 92 µM; nearly all actives have a fitted effect of over 30% in size
Procedure, shortened: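 Counter screen for cytotoxicity: HepG2 exposed 16 hr to compounds, then CellTiter-Fluor viability signal (fluorescence, 1 hr reagent incubation).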

[13] = Caspase-3/7 induction in HepG2 cells by small molecules, qHTS assay (AID 1346978); note: nearly all actives have a fitted effect of over 15% in size
Procedure, shortened: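 Wild-type HepG2 cells (2,000/well) were settled 5 h at 37 C, 5% CO2, then exposed to compounds in DMSO for 17 h. Caspase-3/7 activity was read by luminescence 30 min after adding Caspase-Glo 3/7 reagent at room temperature.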

[14] = target: Nuclear receptor subfamily 1 group I member 2 (Homo sapiens) (UniProt O75469); experiment: Human pregnane X receptor (PXR) small molecule agonists, qHTS assay (AID 1346982); note: nearly all actives have a fitted effect of over 35% in size
Nuclear receptor subfamily 1 group I member 2 (Homo sapiens), sequence (O75469 whole entry, looked up): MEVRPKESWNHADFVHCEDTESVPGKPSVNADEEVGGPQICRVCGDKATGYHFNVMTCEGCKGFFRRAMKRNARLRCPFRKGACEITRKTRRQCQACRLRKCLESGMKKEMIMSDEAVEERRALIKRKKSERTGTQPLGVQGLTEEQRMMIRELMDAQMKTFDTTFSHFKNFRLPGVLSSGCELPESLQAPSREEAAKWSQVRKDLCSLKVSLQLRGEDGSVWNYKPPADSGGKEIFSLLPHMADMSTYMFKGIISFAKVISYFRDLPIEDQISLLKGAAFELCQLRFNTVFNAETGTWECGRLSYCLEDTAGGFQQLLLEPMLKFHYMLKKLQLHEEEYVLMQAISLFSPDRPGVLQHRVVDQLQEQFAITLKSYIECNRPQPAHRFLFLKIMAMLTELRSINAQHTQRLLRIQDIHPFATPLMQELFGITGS
Procedure, shortened: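 Luminescence (ONE-Glo, 30 min RT) after 24 hr compound exposure of PXR-Luc HepG2 cells; cells rested 5 hr post-plating in 5% charcoal-stripped FBS medium.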

[15] = target: Cytochrome P450 2D6 (Homo sapiens) (UniProt P10635); experiment: Cytochrome P450 Family 2 Subfamily D Member 6 (CYP2D6) small molecule antagonists: luciferase reporter qHTS assay (AID 1671196); note: nearly all actives have a fitted effect of over 50% in size; note: potency is the fitted concentration of half-maximal effect; for activity change, negative = inhibition: series mostly up to about 120 µM
Cytochrome P450 2D6 (Homo sapiens), sequence (P10635 whole entry, looked up): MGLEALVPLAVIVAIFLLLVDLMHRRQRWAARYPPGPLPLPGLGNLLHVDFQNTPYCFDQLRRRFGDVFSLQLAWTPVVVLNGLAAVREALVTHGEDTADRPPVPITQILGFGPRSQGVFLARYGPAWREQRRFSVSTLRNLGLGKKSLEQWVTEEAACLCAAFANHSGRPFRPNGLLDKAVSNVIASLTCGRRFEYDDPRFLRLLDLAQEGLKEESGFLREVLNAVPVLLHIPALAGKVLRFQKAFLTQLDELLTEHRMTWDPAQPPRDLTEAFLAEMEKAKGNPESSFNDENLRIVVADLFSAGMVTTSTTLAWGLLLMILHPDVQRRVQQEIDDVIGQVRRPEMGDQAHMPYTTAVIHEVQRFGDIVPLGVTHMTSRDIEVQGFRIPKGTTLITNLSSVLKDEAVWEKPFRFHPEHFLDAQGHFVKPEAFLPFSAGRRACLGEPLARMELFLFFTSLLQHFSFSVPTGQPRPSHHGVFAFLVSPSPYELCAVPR
Procedure, shortened: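 Inhibition of CYP2D6 was gauged by loss of luminescence, since light produced tracks the luciferin generated from a proluciferin substrate. A 10 min room-temperature preincubation preceded 1 h NADPH-supported turnover.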

[16] = target: Cytochrome P450 2C19 (Homo sapiens) (UniProt P33261); experiment: Cytochrome P450 Family 2 Subfamily C Member 19 (CYP2C19) small molecule antagonists: luciferase reporter qHTS assay (AID 1671197); note: nearly all actives have a fitted effect of over 65% in size; note: potency is the fitted concentration of half-maximal effect; for activity change, negative = inhibition: series mostly up to about 120 µM
Cytochrome P450 2C19 (Homo sapiens), sequence (P33261 whole entry, looked up): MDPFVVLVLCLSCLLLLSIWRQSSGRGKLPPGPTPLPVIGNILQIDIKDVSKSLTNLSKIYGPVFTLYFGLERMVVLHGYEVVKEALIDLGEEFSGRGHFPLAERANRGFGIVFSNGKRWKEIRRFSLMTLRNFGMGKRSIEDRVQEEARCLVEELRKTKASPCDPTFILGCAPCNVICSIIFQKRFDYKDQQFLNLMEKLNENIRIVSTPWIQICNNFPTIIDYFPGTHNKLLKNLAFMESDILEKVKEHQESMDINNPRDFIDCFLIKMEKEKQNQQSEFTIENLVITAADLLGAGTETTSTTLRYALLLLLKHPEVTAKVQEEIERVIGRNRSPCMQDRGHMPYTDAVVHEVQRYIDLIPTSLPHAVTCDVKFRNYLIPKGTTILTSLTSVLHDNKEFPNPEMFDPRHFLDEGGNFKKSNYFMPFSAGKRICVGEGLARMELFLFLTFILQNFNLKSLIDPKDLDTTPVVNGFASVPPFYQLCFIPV
Procedure, shortened: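 Enzyme-substrate mix with proluciferin substrate (P450-Glo CYP2C19 system) preincubated with compounds 10 min at room temperature; NADPH regeneration solution added, 37C for 1 h; detection reagent stops reaction, luminescence read after 20 min. Ketoconazole positive control.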

[17] = Human pregnane X receptor (PXR) small molecule agonists, qHTS cell viability counter screen (AID 1346977); note: nearly all actives have a fitted effect of over 50% in size
Procedure, shortened: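 PXR-Luc HepG2, 2,000 cells/well, 5% charcoal-stripped FBS; 5hr settle; cpd 24hr, 37C/5% CO2; CellTiter-Fluor at 23hr, read 1hr later (fluorescence).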

[18] = target: Nuclear receptor subfamily 1 group I member 2 (Rattus norvegicus) (UniProt Q9R1A7); experiment: Rat pregnane X receptor (rPXR) activation by small molecules, qHTS assay (AID 1346983); settings: rPXR luciferase reporter cells, One-Glo luminescence, 24 h; stronger effect = higher value; note: nearly all actives have a fitted effect of over 20% in size
Nuclear receptor subfamily 1 group I member 2 (Rattus norvegicus), sequence (Q9R1A7 whole entry, looked up): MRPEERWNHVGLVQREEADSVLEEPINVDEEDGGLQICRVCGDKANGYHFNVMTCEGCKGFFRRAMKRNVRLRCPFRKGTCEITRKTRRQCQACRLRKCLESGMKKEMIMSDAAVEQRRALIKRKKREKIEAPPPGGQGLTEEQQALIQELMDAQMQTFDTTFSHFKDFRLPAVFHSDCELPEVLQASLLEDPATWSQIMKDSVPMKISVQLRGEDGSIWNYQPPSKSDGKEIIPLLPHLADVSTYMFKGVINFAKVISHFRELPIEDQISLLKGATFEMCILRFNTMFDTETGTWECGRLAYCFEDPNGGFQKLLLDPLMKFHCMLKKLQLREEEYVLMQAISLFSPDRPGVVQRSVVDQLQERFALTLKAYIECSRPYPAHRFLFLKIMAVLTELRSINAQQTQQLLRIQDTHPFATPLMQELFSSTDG
Procedure, shortened: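 Cell-based rPXR luciferase reporter assay, 2,000 cells per well, rested 5hr at 37 C before compound addition in DMSO, then 24 hr at 37 C. One-Glo reagent was added and luminescence read after 30 min at room temperature.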

[19] = target: Nuclear receptor subfamily 1 group I member 2 (Homo sapiens) (UniProt O75469); experiment: CYP3A4 induction through human pregnane X receptor (PXR) by small molecules, qHTS assay (AID 1346984); note: nearly all actives have a fitted effect of over 40% in size
Procedure, shortened: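 DPX-2 reporter cells; 24h cpd, 37C; Luciferin-IPA 3uM final x3h; One-Glo 30 min RT; lumi read.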

| SMILES | Potency [1] | Potency [2] | outcome [3] | Potency [4] | Potency [5] | outcome [6] | outcome [7] | outcome [8] | outcome [9] | Potency [10] | outcome [11] | Potency [12] | Potency [13] | Potency [14] | Potency [15] | Potency [16] | Potency [17] | max activation [18] | outcome [19] | activity change, negative = inhibition [16] |
| --- | --- | --- | --- | --- | --- | --- | --- | --- | --- | --- | --- | --- | --- | --- | --- | --- | --- | --- | --- | --- |
| NS(=O)(=O)c1cc(C(=O)O)c(NCc2ccco2)cc1Cl | inactive | inactive | inactive | inactive | inactive | inactive | inactive | inactive | inactive | inactive | inactive | inactive | – | – | – | – | – | – | – | – |
| Nc1ccc(S(=O)(=O)Nc2nccs2)cc1 | inactive | inactive | inactive | inactive | inactive | inactive | inactive | – | – | inactive | inactive | inactive | inactive | inactive | inactive | inactive | – | – | – | – |
| O=C(O)/C=C\C(=O)O | inactive | inactive | inactive | inactive | inactive | inactive | inactive | inactive | inactive | inactive | inactive | inactive | inactive | – | 25.2 µM (active) and inactive | 41.3 µM (active) and inactive | inactive | – | – | – |
| CC(O)CN(CCN(CC(C)O)CC(C)O)CC(C)O (stereo not drawn) | inactive | inactive | inactive | inactive | inactive | inactive | inactive | inactive | inactive | inactive | inactive | inactive | inactive | – | 36.2 µM (active) | inactive | – | -4.71% (inactive) | inactive | – |
| Cc1ccc(C)c(OCCCC(C)(C)C(=O)O)c1 | inactive | inactive | inactive | inactive | inactive | inactive | inactive | – | – | inactive | inactive | inactive | inactive | – | inactive | 50.6 µM (active) and 56.4 µM (active) and inactive | – | – | – | – |
| O=C(O)CCC(=O)O | inactive | inactive | inactive | inactive | inactive | inactive | inactive | inactive | inactive | inactive | inactive | inactive | inactive | – | inactive | inactive | – | -3.42% (inactive) | inactive | – |
| O=C(O)C(=O)O | inactive | inactive | inactive | inactive | inactive | inactive | inactive | – | – | inactive | inactive | inactive | inactive | – | inactive | 81 µM (active) | – | – | – | -11.9% [at 10.5 µM] (inactive) |
